The list is not random: actives were taken first. Their share in the collection is about 1.2%.
NALP1 yeast inh: NALP1 inflammasome inhibitors in reconstituted yeast, colorimetric, S. cerevisiae, triplicate retest | S. cerevisiae NALP1/ASC/caspase-1 growth, X-gal OD620, 72 h | inhibition, % at 10 µM | actives 0.61% (n = 280,000); in the data active = inhibition mostly above about 24%, no sharp cut-off; inactive = mostly below about 32%
APOBEC3G inh: APOBEC3G DNA deaminase inhibitors, primary screen, biochemical, fluorescence, single-stranded DNA substrate, uHTS; actives 0.28% (n = 330,000); recombinant A3G, ssDNA deamination FAM/TAMRA fluorescence; AID 493012, 2011; inhibition, % at 20 µM;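 active = inhibition of at least 40% at 20 µM, with no more than 30% in the related APOBEC3A deaminase screen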;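 note: plate controls were DMSO wells with A3G for no effect and wells lacking A3G enzyme for full effect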
Target sequence (Q9HC16 whole entry, looked up): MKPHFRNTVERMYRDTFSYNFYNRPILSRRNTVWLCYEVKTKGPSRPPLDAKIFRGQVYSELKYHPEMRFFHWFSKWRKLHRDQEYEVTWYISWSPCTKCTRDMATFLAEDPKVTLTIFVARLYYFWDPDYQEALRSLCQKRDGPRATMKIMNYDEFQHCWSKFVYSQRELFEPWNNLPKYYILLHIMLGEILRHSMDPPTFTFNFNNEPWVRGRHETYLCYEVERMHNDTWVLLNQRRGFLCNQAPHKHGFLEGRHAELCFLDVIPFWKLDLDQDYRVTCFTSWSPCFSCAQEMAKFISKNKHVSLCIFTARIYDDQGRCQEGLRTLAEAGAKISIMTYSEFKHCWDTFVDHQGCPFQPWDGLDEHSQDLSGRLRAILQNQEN
A3A deaminase: APOBEC3A ssDNA deaminase inhibitors, primary screen, selectivity assay for APOBEC3G inhibitor project, biochemical, FAM/TAMRA oligo cleavage fluorescence; DNA dC->dU-editing enzyme APOBEC-3A (Homo sapiens), P31941; actives 0.41% (n = 330,000); recombinant A3A, FAM/TAMRA ssDNA deamination fluorescence; inhibition, % at 20 µM;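 active = at least 40% inhibition at 20 µM here, with at most 30% in a related deaminase screen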;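 note: plate controls were A3A with DMSO for no effect and wells lacking A3A enzyme for full effect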
Target sequence (P31941 whole entry, looked up): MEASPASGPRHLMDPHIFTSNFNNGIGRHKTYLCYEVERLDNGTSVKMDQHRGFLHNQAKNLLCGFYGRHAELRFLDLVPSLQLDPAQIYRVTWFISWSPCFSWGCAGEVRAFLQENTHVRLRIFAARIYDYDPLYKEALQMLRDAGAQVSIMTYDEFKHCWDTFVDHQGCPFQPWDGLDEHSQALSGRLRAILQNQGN
PolyA inh: polyadenylation inhibitors in yeast reporter cells, primary screen, luminescence, S. cerevisiae; S. cerevisiae SKY197-pL101 polyadenylation reporter, beta-gal luminescence; efflux-impaired pdr1/pdr3 knockout yeast; score 100 = 6 SD above DMSO; activity score, % at 12 µM; actives 0.02% (n = 300,000); AID 1875, 2009;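 active = lowest replicate activity score at least 50, where 100 means six control SD above control mean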;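 note: yeast exposed to compound for 9 h at 30 °C; higher score means more reporter readthrough which indicates perturbed polyadenylation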
APOBEC3A confirm: APOBEC3A deaminase inhibitors, retest, confirmation, selectivity assay for APOBEC3G inhibitor project, biochemical, single concentration, fluorescence readout; recombinant A3A, ssDNA deaminase UDG fluorescence assay; inhibition, % at 20 µM; shares compounds with A3A deaminase; actives 63% (n = 1,400);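 active = inhibition reaching a set limit, 80% of the first screen's cutoff, at 20 µM in any replicate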;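 note: plate controls were DMSO wells with A3A for no effect and wells lacking A3A enzyme for full effect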
UDG ctr A3A: E. coli UDG inhibitors, confirmation, counter-screen for APOBEC3A inhibitor project, biochemical, single concentration, fluorescence, FAM/TAMRA oligo. shares compounds with A3A deaminase. UDG counterscreen, FAM/TAMRA uracil oligo fluorescence. inhibition, % at 20 µM. 1,000 tested, under 10 active. AID 504714, 2011; call rule not given here
Active calls of the source: *; nt = no result shown.

SMILES | NALP1 yeast inh | APOBEC3G inh | A3A deaminase | PolyA inh | APOBEC3A confirm | others
CCn1c(C)cc(/C=C2\NC(=O)N(CC(=O)Nc3ccc(F)cc3)C2=O)c1C | -0.7 | 9.9 | 66.0* | -14.4 | 74.1* | UDG ctr A3A=1.9
COc1ccc(C(=O)COC(=O)c2sc(C)nc2C)cc1Cl | nt | -4.2 | 3.8 | nt | nt
CN(CC(=O)Nc1ccccc1Br)C(=O)c1cc([N+](=O)[O-])ccc1N1CCOCC1 | nt | 6.8 | 41.6* | -0.8 | -0.8
CCc1ccc(OCC(=O)N/N=C\c2ccco2)c([N+](=O)[O-])c1 | 25.5 | 14.4 | 43.1* | 30.1 | 42.6* | UDG ctr A3A=3.2
COc1ccc(NC(=O)C2CC(c3ccccc3O)=NO2)cc1OC (stereo not given) | -4.7 | -1.1 | -1.0 | -5.0 | nt
CCc1nonc1NC(=O)c1oc2ccc(F)cc2c1C | 2.0 | -6.5 | -6.9 | 19.4 | nt
Cn1cnc(NCc2ccccc2)c1[N+](=O)[O-] | -5.0 | -3.2 | 44.1* | 6.1 | -3.6 | UDG ctr A3A=-1.7
CC1CC(C)C[N+](=C2C=C(N3CCCC3)CC(C)(C)C2)C1 (stereo not given) | 11.0 | nt | nt | 2.1 | nt
CN1CCN(c2ccc(Cl)cc2NC(=O)CC2OC(=O)c3ccccc32)CC1 (stereo not given) | nt | 28.7 | 95.5* | -5.8 | 69.1* | UDG ctr A3A=-2.2
Cc1cccc(NC(=O)NNC(=O)c2ccccn2)c1 | nt | -6.2 | -5.6 | nt | nt
COC(=O)c1ccc(C(=O)N=c2sccn2C)cc1 | 13.8 | -7.1 | -3.2 | 0.1 | nt
C[C@H](NC(=O)c1cc2c(cn1)[nH]c1ccccc12)C(=O)O | -22.9 | 37.2 | 2.4 | -5.2 | nt
Cc1ccc(S(=O)(=O)N2CCC(C(=O)Nc3nnc(-c4ccco4)s3)CC2)cc1 | 3.2 | 5.0 | 0.5 | -10.1 | nt
Cc1ccc(C)c(NC(=O)CSc2ncnc3nc[nH]c23)c1 | 20.9 | 5.0 | 47.2* | 1.7 | 30.9* | UDG ctr A3A=-2.6
CCN1CCN(C(=O)c2cc3cc([N+](=O)[O-])ccc3oc2=O)CC1 | 3.7 | -6.5 | -1.9 | -3.6 | nt
CC(=O)N[C@@H](CC(=O)N[C@H](CCC(=O)O)C(=O)O)C(=O)O | nt | -5.7 | -3.5 | nt | nt
CCN1C(=O)[C@H]2[C@@H](c3ccc(-c4ccc(Cl)c(Cl)c4)c(OC)c3)N[C@@](Cc3ccccc3)(C(=O)OC)[C@H]2C1=O | nt | -3.7 | -1.2 | -16.4 | nt
CN(C)NC(=O)c1ccsc1NC(=O)c1ccc(S(=O)(=O)N(C)C)cc1 | 20.2 | 0.8 | 2.9 | -17.5 | nt
Cc1ccc(S(=O)(=O)N(Cc2ccccc2)Cc2ccco2)cc1 | 32.2 | -5.1 | -2.2 | 20.4 | nt
O=C(CCc1ccccc1)N=C1SC2CS(=O)(=O)CC2N1c1ccccc1F (stereo not given) | 16.7 | -2.2 | -5.5 | 5.1 | nt
C[n+]1cccc(C(=O)NCC2CCCO2)c1 (stereo not given) | 7.1 | 24.5 | 79.1* | -4.3 | 75.5* | UDG ctr A3A=1.1
Cc1ccc(C(=O)NCCCNC(=O)COc2ccccc2Cl)cn1 | -2.4 | -10.9 | -3.1 | 4.0 | nt
Cc1ccc(NC(=O)c2cc([N+](=O)[O-])ccc2N2CCOCC2)cc1S(=O)(=O)N1CCOCC1 | 8.5 | 5.0 | 42.4* | 4.8 | 2.2
O=C(COC(=O)c1ccccc1Nc1cccc(C(F)(F)F)c1)NCc1ccco1 | 3.3 | 23.5 | 42.5* | 0.9 | 23.2* | UDG ctr A3A=-1.5
CCOc1ccc(N2CC(C(=O)Nc3cccc(C(=O)NC4CC4)c3)CC2=O)cc1 (stereo not given) | nt | -6.5 | 12.0 | nt | nt
SMILES | NALP1 yeast inh | APOBEC3G inh | A3A deaminase | PolyA inh | APOBEC3A confirm | others
COCCn1c(Cc2ccccc2)nnc1SC(C)C(=O)NC1CC1 (stereo not given) | nt | -5.5 | -1.5 | nt | nt
Cc1ccc(CCCOC(=O)C[N+]2(C)CCOCC2)cc1 | -5.8 | 23.8 | 42.2* | 2.2 | 89.1* | UDG ctr A3A=4.1
O=C(CSc1nnc2ncccn12)Nc1cccc2ccccc12 | 4.0 | -2.1 | -1.5 | -16.6 | nt
COCCOC(=O)c1[nH]c2c(c1C)C(=O)CC(c1ccco1)C2 (stereo not given) | nt | 28.3 | 55.6* | 2.6 | 45.3* | UDG ctr A3A=-3.4
CC12CCC(=O)N1C(C(=O)Nc1nnc(SCc3ccc(F)cc3)s1)CS2 (stereo not given) | 1.4 | 7.9 | 4.0 | -14.5 | nt
Cc1cc2c(cc1C)[n+](C)cn2CC(O)COCc1ccccc1 (stereo not given) | 28.8 | 8.4 | 40.8* | 5.7 | 25.5
COC(=O)Nc1cc(C(=O)c2ccc(Cl)cc2Cl)c[nH]1 | 0.2 | -7.0 | -5.0 | -14.7 | nt
COC(=O)c1ccc(Cn2c(C)cc(C)[n+]2C)o1 | 28.3 | 29.3 | 51.6* | 16.9 | 71.7* | UDG ctr A3A=-3.2
COc1ccc(CCCC(=O)NC2CCCCC2C)c(C)c1 (stereo not given) | -15.1 | 29.3 | 70.7* | -8.3 | 70.8* | UDG ctr A3A=2.8
CC[n+]1c(C)n(C)c2cc(S(=O)(=O)N(C)C)ccc21 | 4.5 | 18.6 | 81.5* | 17.1 | 77.4* | UDG ctr A3A=-2.0
CCN(C(=O)COC(=O)[C@H](C)N=C1NS(=O)(=O)c2ccccc21)C1CCS(=O)(=O)C1 (stereo not given in full) | nt | -3.5 | 1.4 | nt | nt
CCOC(=O)c1c(NC(=O)OC)sc2c1CCC2 | 11.5 | -5.5 | 54.1* | -12.2 | -5.8 | UDG ctr A3A=0.9
Cc1c(C(=O)OCCOC(C)C)[nH]c2c1C(=O)CC(c1ccco1)C2 (stereo not given) | 28.4 | 14.5 | 22.6 | -10.8 | nt
C[N+]1(CC(O)c2ccccc2)CCCCCC1 (stereo not given) | 9.1 | 24.4 | 69.4* | 3.9 | 63.9* | UDG ctr A3A=3.0
NC(=O)Nc1ccc(Cl)cc1 | nt | -1.5 | -4.7 | 8.0 | nt
N#Cc1ccccc1S(=O)(=O)N1CCN(C(=O)c2cc3c(s2)CCC3)CC1 | nt | 13.6 | 51.3* | nt | 35.8* | UDG ctr A3A=1.2
CCOc1ccc(S(=O)(=O)N2CCN(C(=O)CN3C(=O)NC4(CCCC4)C3=O)CC2)cc1 | nt | -2.3 | 40.9* | -5.4 | 35.5* | UDG ctr A3A=-2.4
NCCc1nnc(SCc2c(F)cccc2Cl)o1 | 5.5 | -8.3 | -2.7 | -29.5 | nt
COc1cccc(NC(=O)c2ccc[n+](C)c2)c1 | 4.3 | 26.4 | 76.5* | -0.3 | 75.4* | UDG ctr A3A=1.5
Cc1[nH]c2ccccc2c1/C=N/Nc1nc(Nc2ccccc2)nc(N2CCOCC2)n1 | 5.9 | -7.4 | -3.0 | 10.4 | nt
